Test results reported in PubChem BioAssay AID504462 (Sanford-Burnham Center for Chemical Genomics, 2011).
The campaign covered roughly 340,000 compounds. About 1,700 (0.5%) were called active. What follows is part of a selection rich in actives, with near analogues and random picks from the rest. Values without a mark were called inactive. Cut-off read from the data, not from the text of the source: active = inhibition above about 40%; inactive = the rest.

Each molecule was assayed against Cysteine protease ATG4B (Homo sapiens) (UniProt Q9Y4P1) (assay: ATG4B protease inhibitors, primary screen, biochemical, fluorescence, uHTS (AID 504462)). Conditions: ATG4B cleavage of LC3-PLA2, NBD-HPC fluorescence, 1 h; at 8.33 µM; active compounds read high.
Chain of Cysteine protease ATG4B (Homo sapiens) (Q9Y4P1 whole entry, looked up): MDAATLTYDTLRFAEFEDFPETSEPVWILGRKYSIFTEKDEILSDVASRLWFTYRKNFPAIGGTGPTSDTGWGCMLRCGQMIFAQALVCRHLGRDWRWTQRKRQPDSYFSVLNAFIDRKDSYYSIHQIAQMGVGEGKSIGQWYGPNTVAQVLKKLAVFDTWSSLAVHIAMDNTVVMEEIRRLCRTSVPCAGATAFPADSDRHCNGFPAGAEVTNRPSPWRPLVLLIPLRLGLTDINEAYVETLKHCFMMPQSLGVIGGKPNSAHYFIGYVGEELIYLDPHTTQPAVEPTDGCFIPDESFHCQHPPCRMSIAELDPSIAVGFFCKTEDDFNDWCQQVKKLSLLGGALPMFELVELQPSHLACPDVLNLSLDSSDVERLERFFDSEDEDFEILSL

SMILES	inhibition
O=C(Nc1ccccc1Cc1ccccc1)c1ccc2c(c1)SC1=NS(=O)(=O)CCN12	-8.36%
O=c1cc(C(F)(F)F)[nH]c(=O)n1C1CCCCC1	-7.77%
Cc1ccccc1-n1c(C)cc(/C=C2\NC(=O)NC2=O)c1C	-2.07%
CC(C)(C)OC(=O)NCCCCCC(=O)N/N=C/c1coc2ccccc2c1=O	14.7%
O=C(/C=C/c1ccc(Cl)cc1)N1CCN(c2ccccc2[N+](=O)[O-])CC1	41.9% (active)
Cc1ccc(CNC(=O)c2ccccc2CCc2ccccc2)cc1	46.1% (active)
C#CCOCCOCCOCCNc1nc(N2CCN(C(=O)CCCCCCCCCCNC(=O)[C@H]([C@@H](C)CC)n3cc(CCCCN=C(N)N)nn3)CC2)nc(N2CCN(C(=O)CCCCCCCCCCNC(=O)[C@H](CO)n3cc(CCCSC)nn3)CC2)n1	41.9% (active)
O=C(/C=C/NNC(=O)c1cccc(Br)c1)c1ccccc1	8.45%
CSc1ccccc1C(=O)NCc1ccccc1	5.57%
N#Cc1c(NC(=O)C2CC(Cl)=CCC2C(=O)O)sc2c1CCCCC2 (configuration not stated)	-4.77%
CCOc1ccc(CCNC(=O)COC(=O)CCS(=O)(=O)c2ccc(C)cc2)cc1OCC	-3.02%
CN(C(=O)c1cccc(NC(=O)Cc2ccc(NC(=O)C3CCN(C(=O)C4CCCCC4)CC3)cc2)c1)C1CCC1	-6.18%
CCNC(=O)c1ccc(OCC(=O)Nc2ccc(F)cc2)c(OC)c1	2.31%
CCc1nc(N2CCN(C(C)=O)CC2)c2c3c(sc2n1)CCCC3	45.4% (active)
Cc1ccc(C)c(-n2cc(CN3CCN(C(=O)c4ncn[nH]4)CC3)c(-c3ccccc3)n2)c1	2.98%
CCCc1[nH]nc2c1C(c1ccc(Br)s1)C(C#N)=C(N)O2 (configuration not stated)	-2.42%
FC(F)(F)c1cccc(NC(=S)Nc2cccc(Cl)c2)c1	44.3% (active)
CCOC(=O)CCCNC(=O)COC(=O)c1cc(Br)c(Br)s1	-7.58%
CC(C)(C)c1ccc(CN2C(=O)c3ccccc3S2(=O)=O)cc1	5.21%
CCOC(=O)C1=C(C)c2ccccc2OC1(C)C(=O)OCC (configuration not stated)	2.41%
CN(c1ccccc1)S(=O)(=O)c1cccc(NC(=O)Cc2ccc(Cl)cc2)c1	-14.9%
CCCN(CCC)CCCNC(=O)CNC(=O)c1nn(-c2ccc(OC)cc2)c(=O)c2ccccc12	7.71%

SMILES	inhibition
CCOC(=O)c1c(-c2ccccc2)oc2ccc(OCC(=O)NN)cc12	-2.49%
Cc1cc(NC(=O)c2ccco2)c(=O)n(Cc2c(F)cccc2Cl)c1	4.88%
O=C(C1CC1)N1CCN=C1SCc1ccc(Cl)cc1	-5.2%
O=C(CN1CCOCC1)Nc1c(-c2ccccc2)c2cc(Br)ccc2[nH]c1=O	3.52%
Cc1ccc(Oc2cc(NC(=O)CCCn3nc(C)c([N+](=O)[O-])c3C)cc([N+](=O)[O-])c2)cc1	62% (active)
Cc1c(Cl)c([N+](=O)[O-])nn1CCCC(=O)NC(C)c1ccccc1 (configuration not stated)	19.6%
CC(C)c1nc(SCC(=O)Nc2cccc(C(=O)O)c2)c2c3c(sc2n1)CCCC3	68.4% (active)
O=C(CC1C(=O)NCCN1CC(c1ccccc1)c1ccccc1)NCC1CCOCC1 (configuration not stated)	5.98%
O=C(Nc1cccc(Cl)c1N1CCOCC1)c1ccc2c(c1)OCCO2	33.9%
Cc1ccc(S(=O)(=O)N(C)CC(=O)NCC(c2ccc(F)cc2)N2CCOCC2)cc1 (configuration not stated)	-5.42%
C=CCOC(=O)c1ccccc1C(=O)OCC=C	-32.7%
CCc1ccc(N2CC(C(=O)Nc3ccc(S(=O)(=O)Nc4nccs4)cc3)CC2=O)cc1 (configuration not stated)	-16.4%
CCCc1ccc(C(=O)[C@@H]2[C@@H](C(C)=O)N3c4ccc(F)cc4C=C[C@@H]3[C@@]23C(=O)Nc2ccccc23)cc1	7.49%
CCOCC(=O)Nc1ncc(S(=O)(=O)c2ccc([N+](=O)[O-])cc2)s1	-0.99%
COc1ccc(CNC(=O)CCCn2nc(C)c([N+](=O)[O-])c2C)cc1	4.24%
O=C1CSC(=S)N1/N=C/c1ccc(O)c([N+](=O)[O-])c1	74.7% (active)
CC(C)CCNC(=O)Cn1c(=O)oc2cc(S(=O)(=O)N3CC(C)CC(C)C3)ccc21 (configuration not stated)	-3.27%
CCC(C)N(C(=O)COC(=O)C1C(C(=O)OC)=C(C)NC(C)=C1C(=O)OC)C1CCS(=O)(=O)C1 (configuration not stated)	-4.18%
CCCn1c(C)cc(-c2csc(NC(=O)CCc3nc4ccccc4c(=O)[nH]3)n2)c1C	-1.22%
Cn1c(=O)c2c(SCC(=O)N3CCOCC3)nc(C3CC3)nc2n(C)c1=O	-4.88%
Cc1ccc(S(=O)(=O)N(Cc2cccc([N+](=O)[O-])c2)C(=O)N2CCN(C)CC2)cc1	3.55%
Cc1cccc(C=CC(=O)c2ccc(Cl)cc2)c1	-4.71%

SMILES	inhibition
CCC[C@@H]1C[C@@]1(CCC)[C@@H](NC(=O)c1ccccc1)c1ccc(C(=O)OC)cc1	-5.7%
Cc1cccc(NC(=S)NCCc2ccc(F)cc2)c1C	20.9%
O=S1(=O)CCC(NC(=S)SCc2ccccc2Br)C1 (configuration not stated)	-4.75%
CSCCC(NS(=O)(=O)c1ccc2c(c1)oc(=O)n2C)C(=O)NCc1ccccc1 (configuration not stated)	-9.32%
O=C1CSC(=S)N1c1ccc(Cl)c(Cl)c1	4.82%
COc1ccc(C)cc1S(=O)(=O)N(CC(=O)Nc1cccc([N+](=O)[O-])c1)c1ccc(C)cc1	88.8% (active)
S=C(NCc1ccc2c(c1)OCO2)NCc1ccco1	7%
Cc1cccc(OC(=O)c2sc3ncn(C)c(=O)c3c2C)c1	-3.95%
Cc1ccc(C(=O)OC2=CC(=O)CC(C)(C)C2)cc1	-11.7%
Cc1c(Cl)c([N+](=O)[O-])nn1CCCC(=O)Nc1cc(Cl)ccc1Cl	63.1% (active)
NS(=O)(=O)c1ccc(CCNc2nc(C(F)(F)F)nc3ccccc23)cc1	-2.12%
COC(=O)Cc1c(-c2[nH]c3ccccc3c2CC(=O)OC)[nH]c2ccccc12	5.62%
COc1cc(/C=C/C(=O)O)cc(S(=O)(=O)Nc2ccccc2SC)c1OC	-3.57%
Cc1ccc(C(=O)Nc2c(C#N)c(C)c(C)n2Cc2ccccc2)cc1	15.5%
Cc1cccc(OCCC(=O)OCc2csc(CC(=O)Nc3ccccc3C)n2)c1	-6.31%
CC12c3ccccc3C(c3ccccc31)C1C(=O)N(Cc3cccnc3)C(=O)C12 (configuration not stated)	-4.51%
Cc1ccccc1OCc1nnc(SCC(=O)N2c3ccccc3Sc3ccc(Cl)cc32)o1	-8.7%
CC(C(=O)NCCc1ccc(S(N)(=O)=O)cc1)N1C(=O)CC(C)(C)Sc2ccccc21 (configuration not stated)	1.71%
Cc1ccccc1/C=C\c1nc(O)c([N+](=O)[O-])c(=O)[nH]1	4.7%
CCc1ccccc1NC(=O)/C(=C/c1ccccc1)c1ccccc1	59.5% (active)
Cc1ccc(Nc2cc(=O)n(C3CCCCC3)c(=O)[nH]2)cc1C	49.4% (active)
COc1ccccc1CNC(=O)COC(=O)c1cccs1	0.37%

SMILES	inhibition
CC1CCN(CC(=O)c2c[nH]c3ccccc23)CC1	-5.44%
O=C(Nc1ccn(CCCNCc2ccc3[nH]ccc3c2)c(=O)n1)OCc1ccccc1	-8.68%
CCc1ccccc1NC(=O)CCOc1ccccc1	-0.7%
CC(=O)C1(C)N(O)C(C)(C)C(c2cccs2)=[N+]1[O-] (configuration not stated)	6.58%
O=C(O)CCn1c(SCc2cc(=O)n3ccccc3n2)nc2ccsc2c1=O	-6.86%
O=S(=O)(c1ccc(F)cc1)N1CCN(C(=S)NCc2ccco2)CC1	0.75%
COc1ccc(CNC(=O)C2(CC3CC(c4ccccc4)=NO3)CCN(C(=O)c3cccc(O)c3)CC2)cc1 (configuration not stated)	-7.3%
CCCc1nc2c(c(=O)c3ccccc3n2C)c(=O)n1C1CCCCCC1	41.3% (active)
O=C(O)C(c1ccccc1)N1C(=O)/C(=C\c2ccc(-c3cccc(Cl)c3)o2)SC1=S (configuration not stated)	59.4% (active)
O=C(CSc1nnnn1C1CCCC1)Nc1ccc2c(c1)OCCO2	-5.58%
Cc1nc2sc3c(c2c(=O)n1NC(=O)CCl)CCCC3	-3.09%
Cc1c(Cl)cccc1NC(=O)Nc1ccc(C(=O)N2CCCC2)cc1	40.6% (active)
C/C=N/NC(=O)CCCC(=O)N/N=C/C	-3.09%
CC(C)c1ccc2c(c1)c(SC(C)(C)C)c(CC(C)(C)C(=O)O)n2Cc1ccc(Cl)cc1	56.2% (active)
COc1cccc(CNc2nc(C(F)(F)F)nc3ccccc23)c1	49% (active)
Cn1c(SCC(=O)N/N=C/c2ccc(O)c(O)c2)nc2ccccc21	-12.3%
O=C1N=C(N2CCc3ccccc3C2)S/C1=C\c1ccc(O)cc1	67.7% (active)
COc1ccc(Br)cc1/C=N/Nc1ccc(S(=O)(=O)Nc2ccccc2C(=O)O)cc1[N+](=O)[O-]	12.8%
COc1ccc(S(=O)(=O)Nc2cc(C)on2)cc1NC(C)=O	-6.89%
Cc1nn(-c2ccccc2)c(C)c1/C=N/NC(=O)CSc1nc2ccccc2c(=O)n1-c1ccccc1	45.1% (active)
CCOc1ccc2c(c1)C(c1ccc(C)cc1)=NNC(c1ccc(C)cc1)=N2	65.9% (active)
